The list is not random: actives were taken first. Their share in the collection is about 12%.
JMJD2A Tudor inh = qHTS Assay for Inhibitors of JMJD2A-Tudor Domain. AlphaScreen JMJD2A-Tudor / H3K4me3 peptide binding. Lysine-specific demethylase 4A (Homo sapiens), O75164. hit rate 4.4% among 390,000. Potency, µM (highest dose often 114 µM), for inactives: at the top dose activity change, negative = inhibition, most hits filed as inhibitors; note: % is set by controls: 0 for no effect and ±100 for the full control effect; nearly all actives have a fitted effect of over 50% in size
HP1b binding inh = HTS for Inhibitors of HP1-beta Chromodomain Interactions with Methylated Histone Tails | AlphaScreen HP1-beta / biotin-H3K9me3 peptide binding | Potency, µM (top dose mostly 114 µM), without a hit: at the highest dose activity change, negative = inhibition, actives largely listed as inhibitors | hit rate 0.56% among 390,000 | AID 540317, 2011; note: nearly all actives have a fitted effect of over 70% in size
Target sequence (P83916 whole entry, looked up): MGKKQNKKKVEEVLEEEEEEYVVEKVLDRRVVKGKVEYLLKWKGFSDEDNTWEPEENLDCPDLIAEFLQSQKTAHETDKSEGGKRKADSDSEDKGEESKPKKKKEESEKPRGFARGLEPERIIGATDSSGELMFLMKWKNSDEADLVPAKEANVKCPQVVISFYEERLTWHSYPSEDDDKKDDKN
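AlphaScreen: HP1-beta (50 nM) preformed 30 min with biotin-H3(1-18)K9me3 peptide (50 nM) in PBS pH 7.4, 0.01% Tween-20. Compound added for 30 min at RT, then streptavidin donor/nickel chelate acceptor beads (10 ug/mL) for 30 min.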
PLK1 PBD inh = qHTS for Inhibitors of PLK1-PDB (polo-like kinase 1 - polo-box domain): Primary Screen. Plk1 PBD binding of FITC phosphopeptide, fluorescence polarization. Serine/threonine-protein kinase PLK1 (Homo sapiens), P53350. Potency, µM, without a hit: max response, negative = inhibition, hits mostly inhibitors. AID 720504, 2013. hit rate 2.8% among 360,000; note: series mostly up to about 57 µM; % is set by controls: 0 for no effect and ±100 for the full control effect; nearly all actives have a fitted effect of over 65% in size
G9a inh = qHTS Assay for Inhibitors of Histone Lysine Methyltransferase G9a | G9a H3K9 monomethylation, AlphaScreen, 2 h | Potency, µM (top dose mostly 102 µM), inactives show at the highest dose activity, negative = inhibition, actives largely listed as inhibitors | hit rate 8.8% among 350,000 | Histone-lysine N-methyltransferase EHMT2 (Homo sapiens), Q96KQ7 | AID 504332, 2011; note: % is set by controls: 0 for no effect and ±100 for the full control effect; nearly all actives have a fitted effect of over 75% in size
Target sequence (Q96KQ7 913-1193 limits assumed): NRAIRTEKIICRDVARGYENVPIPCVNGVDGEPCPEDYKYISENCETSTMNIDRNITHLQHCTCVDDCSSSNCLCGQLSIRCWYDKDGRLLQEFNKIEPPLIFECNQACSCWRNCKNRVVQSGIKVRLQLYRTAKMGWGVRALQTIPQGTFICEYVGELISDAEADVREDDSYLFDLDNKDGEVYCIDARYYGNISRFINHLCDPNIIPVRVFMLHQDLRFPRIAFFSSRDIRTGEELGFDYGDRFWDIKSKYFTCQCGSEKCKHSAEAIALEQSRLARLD
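Compounds were preincubated with 20 nM G9a for 15 min, after which biotinylated H3K9 peptide (500 nM) and SAM (20 uM) started a 2 h room-temperature reaction. Monomethylated product was quantified by antibody-based AlphaScreen chemiluminescence.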
BAZ2B block = qHTS Assay for Inhibitors of BAZ2B. Bromodomain adjacent to zinc finger domain protein 2B (Homo sapiens), Q9UIF8. AlphaScreen BAZ2B-H3K14Ac peptide displacement. Potency, µM (highest dose often 114 µM), inactives show top-dose activity change, negative = inhibition, hits mostly inhibitors. hit rate 4.4% among 360,000; note: % is set by controls: 0 for no effect and ±100 for the full control effect; nearly all actives have a fitted effect of over 60% in size
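Multi-concentration screen (max 110 uM) measuring displacement of acetylated histone H3 peptide from BAZ2B by AlphaScreen, using 50 nM protein, 50 nM peptide and 10 ug/mL streptavidin donor plus Ni-chelate acceptor beads.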
Sfp inh = qHTS Assay for Inhibitors of Bacillus subtilis Sfp phosphopantetheinyl transferase (PPTase). Biochemical Sfp PPTase activity, qHTS. Potency, µM, for inactives: largest response in the series, negative = inhibition, usual class: inhibitors. 4'-phosphopantetheinyl transferase ffp (Bacillus subtilis), Q9F4F7. hit rate 3.5% among 310,000;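 note: the enzyme is Sfp with the accession as filed and its product quenches rhodamine fluorescence; 0% = enzyme reaction without inhibitor and -100% = no enzyme wells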
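Buffer: 50 mM Hepes-Na pH 7.6, 10 mM MgCl2, 0.01% Nonidet P-40, 0.01% BSA. Enzyme 15 nM, pre-exposed to compound 15 min; substrates then added and fluorescence change tracked over 30 min.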
* hit, by the source's call; [ ] = another dose, or the depositor's remark. Calls come from the whole dose curve; as a rule, active = well fitted curve in the direction sought with a large enough effect; inconclusive = small, poorly fitted or top-dose-only effect, or another doubt; inactive = no such curve, though single readings can be large; an effect the other way counts as inactive or inconclusive. Potency is the fitted concentration of half-maximal effect.

Screening COc1ccc([C@@H]2C(C#N)=C(N)S[C@@H](c3ccccc3)[C@@H]2[N+](=O)[O-])cc1 returned JMJD2A Tudor inh -8.5%[57.1 µM], HP1b binding inh -17.3%, PLK1 PBD inh -21.8%, G9a inh -0.3%[59 µM], BAZ2B block -36.4% and Sfp inh 17.1%.
For CCC(=O)N1C2=C(c3ccccc3[C@@H]1CC(=O)Nc1ccc3ccccc3c1)[C@@H]1C(=O)N(c3ccccc3)C(=O)[C@@H]1[C@H](C)C2 the results were Sfp inh -4.7%.
CCOc1ccc2nc(NC(=O)c3nc(SCc4ccc(C)cc4)ncc3Cl)sc2c1 was read as JMJD2A Tudor inh -6.6%, HP1b binding inh 42.4%, G9a inh 2.9%[59 µM] and BAZ2B block -4.7%.
For Cc1ccc(S(=O)(=O)Nc2ccc(-c3csc(-c4ccccc4)n3)cc2)cc1 the results were JMJD2A Tudor inh -25.8%, HP1b binding inh 17.8%, PLK1 PBD inh 1.6%, G9a inh 13.9%[59 µM], BAZ2B block -10.0% and Sfp inh 13.6%.
COc1cc(/C=C2\SC(=O)NC2=O)ccc1Oc1ccc([N+](=O)[O-])cc1[N+](=O)[O-] was read as JMJD2A Tudor inh 35.5µM*, HP1b binding inh inconclusive, PLK1 PBD inh 21.2µM*, G9a inh 10µM*, BAZ2B block 44.7µM* and Sfp inh 56.2µM*.
For Cc1nn(C(=O)N(C)C)c(C)c1CN1C(=O)c2ccccc2C1=O the results were JMJD2A Tudor inh -3.4%, HP1b binding inh 23.2%, PLK1 PBD inh -14.4%, G9a inh 8.2%, BAZ2B block -12.4% and Sfp inh 4.0%.
Screening COc1ccccc1C1C(C(=O)c2cc3ccccc3o2)=C(O)C(=O)N1c1cc(C)on1 (centres undefined) returned JMJD2A Tudor inh -34.5%, HP1b binding inh 0.9%[57 µM], PLK1 PBD inh -15.6%, G9a inh 50.1µM*, BAZ2B block -26.0%[57.1 µM] and Sfp inh 24.5%.
Cc1ccc(CN2CCC(N3CC(C)OC(C)C3)CC2)cc1 (centres undefined) was read as JMJD2A Tudor inh 22.4µM*, HP1b binding inh inconclusive, PLK1 PBD inh 0.6%, G9a inh 12.6µM*, BAZ2B block 56.2µM* and Sfp inh -23.5%.
Screening CCOC(=O)CC1(NC(=O)C2CCC(=O)N(CCc3ccccc3)C2)CCCCC1 (centres undefined) returned JMJD2A Tudor inh -7.5%, HP1b binding inh 30.9%, PLK1 PBD inh -11.5%, G9a inh 19.1%, BAZ2B block -2.3% and Sfp inh 15.1%.
For O=C(CCCc1ccccc1)NCCc1ccc(F)cc1 the results were JMJD2A Tudor inh 0.7%, HP1b binding inh 57.0%, PLK1 PBD inh -13.9%, G9a inh 7.5%, BAZ2B block -9.8% and Sfp inh 14.4%.
`N#CC1=C(N)NC(=S)C(C(N)=O)C1c1ccc([N+](=O)[O-])cc1` (centres undefined) gave JMJD2A Tudor inh 89.1µM*, HP1b binding inh 7.1%, PLK1 PBD inh 26.7µM*, BAZ2B block -34.0% and Sfp inh 1µM*.
Screening Cc1ccc(N(Cc2ccccc2)C(=O)CSC(C)C(=O)Nc2cc(C)on2)cc1 (centres undefined) returned PLK1 PBD inh -6.7%.
For Cc1cc(C)cc(OCC(=O)N2N=C(C(F)(F)F)CC2(O)C(C)(C)C)c1 (centres undefined) the results were JMJD2A Tudor inh -8.7%[57.1 µM], HP1b binding inh 10.0%, PLK1 PBD inh -10.8%, G9a inh 1.58µM*, BAZ2B block -3.1% and Sfp inh inconclusive.
COc1ccc(CNC(=O)[C@H](Cc2ccccc2)NC(=O)C2CCNCC2)cc1 was read as JMJD2A Tudor inh -6.2%, HP1b binding inh 35.9%, PLK1 PBD inh -12.1%, G9a inh 50.1µM*, BAZ2B block -4.1% and Sfp inh -6.0%.
Screening CCCn1c(N)c(N(CCOC)C(=O)COC(=O)c2ccccc2NCCO)c(=O)[nH]c1=O returned JMJD2A Tudor inh -9.7%, HP1b binding inh 12.3%, PLK1 PBD inh -6.6%, G9a inh 8.91µM* and BAZ2B block 12.2%.
COn1c(=O)c(-c2ccc(Cl)cc2)[n+]([O-])c2ccccc21 was read as JMJD2A Tudor inh 13.5%, HP1b binding inh 41.6%, PLK1 PBD inh -17.8%, G9a inh -7.6%[59 µM], BAZ2B block 7.7% and Sfp inh 8.6%.
`Cc1cccc(C)c1NC(=S)NCCc1ccc(O)c(O)c1` gave JMJD2A Tudor inh -21.9%, HP1b binding inh -7.3%, PLK1 PBD inh 3.7%, G9a inh 25.1µM*, BAZ2B block -24.8% and Sfp inh 50.1µM*.
Screening CCCCC(=O)NC1=C(C(=O)OC)SCC1 returned JMJD2A Tudor inh inconclusive, HP1b binding inh -4.0%, PLK1 PBD inh -9.2%, G9a inh 4.47µM*, BAZ2B block inconclusive and Sfp inh -1.2%.
COc1ccc(Br)cc1/C=C(\C(=O)O)c1ccc(S(=O)(=O)N2CCCC2)s1 was read as JMJD2A Tudor inh 89.1µM*, HP1b binding inh -10.4% and PLK1 PBD inh inconclusive.
`CC1CN(S(=O)(=O)c2cccc(C(=O)Nc3ccccc3N3CCCC3)c2)CC(C)O1` (centres undefined) gave JMJD2A Tudor inh inconclusive, HP1b binding inh -17.7%, PLK1 PBD inh -0.1%, G9a inh 50.1µM* and BAZ2B block -32.7%.
Screening COc1cc(/C=C(\C(=O)O)c2ccc(S(=O)(=O)N3CCCC3)s2)cc(OC)c1 returned JMJD2A Tudor inh -16.2%, HP1b binding inh 11.0%, PLK1 PBD inh -5.6%, G9a inh 50.1µM* and BAZ2B block -38.9%.
O=C(O)C1CCN(Cc2cccnc2)CC1 was read as JMJD2A Tudor inh 1.4%, HP1b binding inh 20.1%, PLK1 PBD inh -3.5%, G9a inh inconclusive, BAZ2B block -32.4% and Sfp inh 22.0%.
`COc1ccc(CC(=O)NCc2ccccc2)cc1` gave JMJD2A Tudor inh -21.0%, HP1b binding inh -14.6%, PLK1 PBD inh 3.2%, G9a inh 38.6%, BAZ2B block 10.6% and Sfp inh 10.9%.
Screening COc1ccc(NC(=O)N2CCCC3(CCN(S(=O)(=O)c4ccccc4)CC3)C2)cc1 returned G9a inh 3.9%[12.7 µM] and Sfp inh 21.8%.
CCCCC(=O)NC(c1ccco1)c1cc(Cl)c2cccnc2c1O (centres undefined) was read as JMJD2A Tudor inh -14.3%[11.4 µM], HP1b binding inh 30.8%, PLK1 PBD inh -21.9%, BAZ2B block -13.2% and Sfp inh 2.8%.
Cc1nnc(SCC(=O)NNC(=O)c2ccc(Cl)cc2)s1 was read as JMJD2A Tudor inh -9.7%, HP1b binding inh 12.6%, PLK1 PBD inh -15.1%, G9a inh 11.3%[59 µM], BAZ2B block -10.1% and Sfp inh 16.4%.

Compound activity deposited in PubChem by National Center for Advancing Translational Sciences (NCATS).
